# Compounds with a hit are over-represented: about 2.9% of the library has one in this group of screens.
# ERa SRC1 pot – enhances coactivator binding to human estrogen receptor alpha; P03372; TR-FRET ERalpha-LBD/SRC-Cy5 coactivator binding, 2 h; 100 = basal binding, no effect; coactivator binding (% of control), % at 25.6 µM; hit rate 1.3% among 86,000; AID 639; in the data active means activity above about 200%;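 further: binding measured in presence of low estradiol as agonist stimulus; 0% = peptide alone without receptor and 100% = receptor with peptide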
# Target sequence (P03372 whole entry, looked up, the tested form may be a part): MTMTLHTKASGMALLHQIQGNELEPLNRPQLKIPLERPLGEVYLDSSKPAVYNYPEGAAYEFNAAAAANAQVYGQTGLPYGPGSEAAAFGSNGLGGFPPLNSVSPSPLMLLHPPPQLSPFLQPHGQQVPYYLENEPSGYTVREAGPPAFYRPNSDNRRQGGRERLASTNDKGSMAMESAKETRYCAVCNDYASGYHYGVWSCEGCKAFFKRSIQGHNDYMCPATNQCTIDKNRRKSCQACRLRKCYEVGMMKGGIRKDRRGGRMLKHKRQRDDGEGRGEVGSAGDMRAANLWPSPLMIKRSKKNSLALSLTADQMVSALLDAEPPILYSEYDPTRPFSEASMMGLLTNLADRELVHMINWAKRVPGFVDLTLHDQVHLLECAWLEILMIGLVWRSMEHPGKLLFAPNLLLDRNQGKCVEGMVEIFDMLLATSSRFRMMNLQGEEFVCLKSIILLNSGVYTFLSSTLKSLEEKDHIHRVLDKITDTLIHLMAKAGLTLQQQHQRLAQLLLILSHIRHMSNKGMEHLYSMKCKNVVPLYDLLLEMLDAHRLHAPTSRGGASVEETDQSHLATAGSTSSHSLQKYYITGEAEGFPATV
# Candida biofilm – kills Candida albicans biofilms. C. albicans biofilm + clotrimazole, Alamar Blue. inhibition, % at 6 µM. hit rate 0.14% among 85,000;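 active means inhibition above 20%; inactive means inhibition below 20%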;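 further: preformed 24 hr biofilms exposed to compound for 48 hr; 0% = biofilm without compound and 100% = blank killed by clotrimazole plus chlorhexidine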
# ERb SRC1 inh – ER-beta (human) coactivator binding inhibition; inhibition, % at 25.6 µM; hit rate 1.3% among 86,000; TR-FRET ER-beta LBD / SRC1-Cy5 peptide binding; receptor agonist-loaded with 1 µM estradiol; Q92731;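 active means compounds whose percent inhibition of the receptor-coactivator binding signal exceeds about 50% in the single-dose screen, limit read from the data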;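 further: 0% = receptor plus peptide wells without compound and 100% = peptide-only wells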
# E-sel TNF inh – TNF alpha driven E-selectin expression inhibition; HUVEC TNFa-induced E-selectin immunofluorescence, high content; inhibition, % at 2 µM; hit rate 0.71% among 120,000; AID 1246;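 active means inhibition above the batch mean plus 3 SD, and confirmed as a hit on visual image review, cut at about 43% in these data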;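 further: 0% = TNF-stimulated DMSO wells and 100% = unstimulated control wells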
# ERa SRC1 inh – blocks coactivator binding to human estrogen receptor alpha | P03372 | TR-FRET ER-alpha LBD / SRC-1 peptide, estradiol-bound | inhibition, % at 25.6 µM | hit rate 1.7% among 86,000; in the data active means inhibition above about 50%;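 further: 0% = receptor plus peptide control and 100% = peptide only without receptor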
# cytoskel mod – cytoskeleton assembly modification | HUVEC TNFa F-actin phalloidin imaging, high content | inhibition, % at 2 µM | hit rate 0.18% among 91,000 | AID 836;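 active means inhibition above the batch mean plus 3 SD and confirmed as a hit by visual image inspection, cut at about 30% in these data, passing the limit was not always enough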
# The depositor's hits bear a star; · = not tested or not shown; [ ] = another dose, or the depositor's remark.
SMILES,ERa SRC1 pot,Candida biofilm,ERb SRC1 inh,E-sel TNF inh,ERa SRC1 inh,cytoskel mod
O=C(Cn1c(=O)oc2cc(S(=O)(=O)N3CCCCCC3)ccc21)NC1CCCCC1,349*,-4,38,·,32,6
CC(C)(C)NC(=O)C(OC(=O)c1cccs1)c1ccc(C#N)cc1 (stereo not given),·,·,·,-15,·,·
Cc1ccc(-c2cc(-c3ccc(Cl)cc3)c(C#N)c(N)n2)o1,75,6,24,-37,40,4
COc1ccc(-c2nc3c(c(=O)[nH]c(=O)n3Cc3ccccc3)n2Cc2ccccc2)cc1,·,·,·,4,·,-16
CC(C)Cn1c(N)c(C(=O)CSc2nnnn2-c2ccc(Cl)cc2)c(=O)n(C)c1=O,327*,4,-2,·,25,·
N#Cc1c(N)oc(-c2ccc3c(c2)OCO3)c1-c1ccc2c(c1)OCO2,30,6,73*,6,73*,-4
COC(=O)c1cc(Br)c(=O)n(Cc2cccnc2)c1,120,6,-1,-1,3,-14
O=C(Nc1ccccc1)c1ccc(N2CCN(c3ccccc3)CC2)c(S(=O)(=O)N2CCOCC2)c1,405*[fluorescence artefact?],2,26,9,31,9
CNc1nnc(-c2cc3cc(Cl)ccc3oc2=O)s1,183,-1,49,2,66*,4
O=C(Nc1sc2c(c1C(=O)O)CCC2)c1cccs1,74,4,41,·,12,-12
Cc1snc2sc(C(=O)c3ccc(Br)cc3)c(N)c12,140,3,52*,8,71*,·
CCNC(=O)NC(=O)CSc1cccc(C(F)(F)F)c1,110,10,6,·,0,·
CCOC(=O)Cc1cc(=O)n2[nH]c(-c3ccc(C)cc3)cc2n1,82,7,56*,-23,73*,-2
COc1cc2c(cc1OC)CN(C(=O)c1ccccc1C(=O)O)CC2,96,-1,9,12,2,21
O=C(/C=C/c1ccc(Cl)c([N+](=O)[O-])c1)Nc1ccc(N2CCCC2)cc1,·,·,·,-26,·,·
O=C(c1ccc(NC2=NC3CS(=O)(=O)CC3S2)cc1)N1CCc2ccccc2C1 (stereo not given),90,29*,-7,-15,-1,·
O=C(Nc1cccc(Cl)c1N1CCCC1)c1cccc(-c2cc3ccccc3oc2=O)c1,·,·,·,-27,·,11
CSc1ccc(NC(=O)N2CC=C(n3c(=O)[nH]c4ccccc43)CC2)cc1,·,·,·,-16,·,·
CS(=O)(=O)c1ccc(Cl)c(NC(=O)c2ccc3ccccc3c2)c1,·,·,·,64*,·,·
Cc1ccc(-c2nnn(CC(=O)Nc3cccc4cccnc34)n2)o1,113,8,-2,37,4,-13
CCOC(=O)CSc1nc(-c2ccncc2)ccc1C#N,108,0,-3,·,-5,-18
COc1cc2c(cc1NC(=O)CSCC(=O)O)oc1ccccc12,86,5,0,19,10,·
Cc1ccc(-n2c(SCC(=O)NCc3ccco3)nc3sc4c(c3c2=O)CC(C)(C)SC4)cc1,139,-1,14,-26,5,-13
COc1ccc(C2c3c(oc4ccccc4c3=O)C(=O)N2c2ccccn2)cc1 (stereo not given),218*,0,6,·,6,·
C=C1C(=O)[C@@]23[C@H](O)C[C@@H]4C(C)(C)CC[C@H](O)[C@@]4(C)[C@@H]2CC[C@@H]1[C@H]3O,·,·,·,58*,·,·
SMILES,ERa SRC1 pot,Candida biofilm,ERb SRC1 inh,E-sel TNF inh,ERa SRC1 inh,cytoskel mod
Cc1ccc2[nH]c3c(=O)n(CCC4=CCCCC4)cnc3c2c1,335*[fluorescence artefact?],-1,16,-9,13,-7
Cc1cccc(C)c1N1C(=O)CC(N(O)c2ccccc2)C1=O (stereo not given),111,10,7,24,-25,-13
COc1ccc(N2Cc3cccc(C(=O)N4CCN(C(=O)c5ccco5)CC4)c3C2=O)cc1,84,-5,68*,·,71*,13
CC(C)CCSc1nc(N)c(C#N)cc1C#N,391*[fluorescence artefact?],12,25,-15,40,-25
O=C1/C(=C/c2ccccn2)COc2ccccc21,·,·,·,14,·,·
COc1cc(S(=O)(=O)Nc2c(C)cc(C)cc2C)ccc1Cl,91,9,63*[fluorescence artefact?],-5,-1,-6
COc1c(Cl)cc(Cl)cc1C(=O)Nc1ccc(NC(C)=O)cc1,·,·,·,64*,·,·

# From PubChem
